Hits are enriched below; roughly 20% of the tested compounds scored in any of these assays.
HCMV inh = qHTS Assay for inhibitors of the human cytomegalovirus (HCMV). HFF cells, HCMV-luciferase reporter, 72 h; stronger effect = lower value. activity change, negative = inhibition, % at 57.5 µM. 410,000 tested, 4.5% active. AID 1259415, 2018; in the data active = activity change below about -60%; inconclusive = no clear call, values can overlap the other calls; inactive = above about -39%; also: % is scaled to controls: 0 for no effect and ±100 for the full control effect
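Inhibition of viral replication was scored as loss of reporter luminescence in HFFs infected with HCMV-luciferase (MOI 1 PFU/cell) for 72 h; compounds tested at 2 doses, normalized to buffer and Salinomycin controls.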
Pf growth 96h = Primary qHTS for delayed death inhibitors of the malarial parasite plastid, 96 hour incubation; 320,000 tested, 6.9% active; AID 504834, 2011; Potency, µM (highest dose often 28.7 µM), without a hit: at the highest dose activity change, negative = inhibition, hits mostly inhibitors; P. falciparum luciferase reporter growth, 96 h; also: potency is read from the fitted curve at half-maximal effect; % is scaled to controls: 0 for no effect and ±100 for the full control effect
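Delayed-death screen, second-generation endpoint: infected erythrocytes, 2% hematocrit, 0.05% parasitemia final; 96 hours at 37 C, 5% CO2; luciferase detection reagent; luminescence decrease equals reduced growth.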
Shiga toxin inh = A qHTS for Small Molecule Inhibitors of Shiga Toxin; Vero cells, Shiga toxin protein synthesis inhibition reporter; inhibition, % at 38.7 µM; 290,000 tested, 9.2% active; in the data active = inhibition mostly above about 28%, no sharp cut-off; inactive = mostly below about 43%; also: 0% is about no effect
Cycloheximide cs = Cycloheximide Counterscreen for Small Molecule Inhibitors of Shiga Toxin; cell reporter, cycloheximide protein synthesis inhibition counterscreen; max response, %; 300,000 tested, 12% active; AID 2314, 2010; in the data active = max response mostly above about 13%, no sharp cut-off; inactive = mostly below about 14%; also: read at 38.3 µM for the half of the compounds with a filed dose; 0% is about no effect
Pf growth 48h = Primary qHTS for delayed death inhibitors of the malarial parasite plastid, 48 hour incubation; P. falciparum luciferase growth in erythrocytes, 48 h; Potency, µM (titrated, usually from 28.7 µM), inactives show at the highest dose activity change, negative = inhibition, most hits filed as inhibitors; 310,000 tested, 5.9% active; AID 504832, 2011; also: potency is read from the fitted curve at half-maximal effect; % is scaled to controls: 0 for no effect and ±100 for the full control effect
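Here the parasites carry a stable luciferase gene and grow inside erythrocytes in Albumax-based RPMI medium with compound for one erythrocytic cycle. Activity is scored as loss of luminescent signal.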
Active calls of the source: *; ? = inconclusive; · = not tested or not shown; + = active, no number. Unless noted, calls follow the shape of the dose curve; as a rule, active = well fitted inhibition curve with a large enough effect; inconclusive = small, poorly fitted or top-dose-only effect, or another doubt; inactive = no such curve, though single readings can be large or run the other way.

SMILES	HCMV inh	Pf growth 96h	Shiga toxin inh	Cycloheximide cs	Pf growth 48h
CN(C)S(=O)(=O)c1ccc(Nc2nc(C3CC3)nc3c2nnn3Cc2ccccc2Cl)cc1	-79*	?	-10	-2	-12%
COc1ccc(-c2nc3cc(F)ccc3nc2C(=O)Nc2c(C)cccc2C)cc1	16	·	·	·	·
O=C(O)/C(=C\c1ccc(-c2ccccc2[N+](=O)[O-])o1)c1ccccc1	45	0%	28*	11	1%
CCC1C(=O)n2nc(-c3ccccc3)cc2N=C1C (centres undefined)	29	?	+	40*	?
COc1ccc(C)cc1S(=O)(=O)N1c2ccc(C)cc2C2CN(C)CCC21 (centres undefined)	-4	10µM*	·	·	?
O=c1c(Cc2ccc(F)cc2)c(O)ccn1Cc1cccc(Cl)c1	-4	13µM*	-6	-1	12µM*
CC1=C(C(=O)Nc2cccc(C(F)(F)F)c2)C2(CCCCC2)OC1=O	14	·	·	·	·
CC1=NN(c2ccccc2)C(=O)/C1=C/N(C)C	-29	3%	3	-2	2%
Cc1c(Cl)cccc1NC(=O)CN1C(=O)CSc2ccc(S(=O)(=O)N3CCCC3)cc21	51	·	·	·	·
CC1Cc2ccccc2N1C(=O)CSc1nnc(-c2ccccc2Cl)o1 (centres undefined)	-13	·	·	·	·
O=C(O)CSC1CC(=O)N(c2ccc(F)cc2)C1=O (centres undefined)	8	·	·	·	·
COc1ccc(OC)c(S(=O)(=O)NC(=O)C2(C)CCN2C(=O)c2ccco2)c1 (centres undefined)	-10	·	·	·	·
Cc1nn(Cc2ccc(Cl)c(Cl)c2)c(C)c1NC(=O)c1cc(-c2ccc3c(c2)OCO3)on1	-73*	65%	-14	3	-16%
Cc1cccc(C(=O)N2CCC(=O)N(C(COCc3ccccc3)Cc3ccccc3)CC2)c1 (centres undefined)	-20	13µM*	-22	-3	-23%
O=C(NCCS(=O)(=O)N1CCN(c2ccccc2)CC1)C(c1ccccc1)c1ccccc1	59	·	·	·	·
Cc1cccc(/N=C/c2c(O)n(Cc3ccc4c(c3)OCO4)c(=O)c3ccccc23)n1	9	18%	-4	-3	1%
COc1ccc(Cc2nnc(-c3ccccc3)o2)cc1	19	12µM*	43*	44*	118%
CCCCNC(=O)c1nc(C2CCN(S(=O)(=O)c3ccccc3C(F)(F)F)CC2)oc1-c1cccc(C(F)(F)F)c1	-8	·	·	·	·
N/C(=N\OC(=O)c1cccc([N+](=O)[O-])c1)c1ccccn1	-28	?	114*	37*	365%
S=C(NCC1CC1)N/N=C/c1ccccc1Cl	-29	?	26*	3	?
COc1ccccc1C/C(N)=N/OC(=O)c1cccs1	65	19%	40	18*	13%
Nc1c(C(=O)C2CC2)sc2nc(-c3ccccc3)cc(C(F)(F)F)c12	-77*	?	10	-3	-1%
Cc1ccc2scc(N3CCCCC3)c(=O)c2c1	52	·	·	·	·
Nc1ccc2c(c1)Oc1ccccc1C=C2	-26	19%	16	16	53%
Cc1cc2cc(CNC(=O)Nc3cccc(Cl)c3)ccc2n1C	18	2%	32	5	-9%
SMILES	HCMV inh	Pf growth 96h	Shiga toxin inh	Cycloheximide cs	Pf growth 48h
Cc1ccc(-c2cc3onc(-c4ccccc4)c3c(=O)n2C)cc1	-71*	16%	·	·	154%
CC(=O)N/C(=C\c1ccccc1Cl)C(=O)O	19	-16%	-7	-2	-6%
C/C(=N\NC(=O)COc1ccc(C(C)(C)C)cc1)c1ccc(OC(F)F)cc1	-16	?	15	4	-7%
O=C(Nc1ccc(N2CCOCC2)cc1)C1CC(=O)N(c2ccc(F)cc2)C1 (centres undefined)	-6	10µM*	13	-6	-22%
Cc1cccc(NC(=O)c2cc(-c3cc(C)ccc3O)n[nH]2)c1	71	?	108*	40*	?
NC(=O)c1ccccc1N/C=C/C(=O)c1ccc(F)cc1	43	410%	98*	56*	261%
CCOC(=O)[C@]12Cc3cc4ccccc4cc3[C@H]1N(Cc1ccccc1)C(=O)c1ccccc12	-97*	·	·	·	·
Cc1ccc(C(=O)NCC(c2cccs2)S(=O)(=O)c2ccccc2)cc1C (centres undefined)	-6	·	·	·	·
O=C(CSc1nc2ccccc2o1)c1ccc2c(c1)OCCO2	23	·	98*	40*	79%
CCOC(=O)c1ccc(NC(=O)CSc2nc(N3CCOCC3)nc(N3CCOCC3)n2)cc1	26	-10%	-11	-1	-25%
COc1ccc2nc(NC(=O)C3CCN(C(=O)c4ccc(F)cc4)CC3)sc2c1	-10	9.3µM*	24	9	?
CCOC(=O)N1CCN(CC(O)COc2ccccc2C(C)C)CC1 (centres undefined)	-13	?	-8	-9	?
COc1ccc(/C=N/NC(=O)c2ccc3nc[nH]c3c2)cc1	?	64%	48	7	-16%
CCn1c(C)c(Br)c(=O)c(C(=O)OC)c1-c1ccc(Cl)cc1	?	6%	-4	-1	-14%
CN(C1CCCCC1)S(=O)(=O)c1ccc2c(c1)c(=O)c(C(=O)N1CCN(c3ccccc3F)CC1)cn2C	12	·	·	·	·
COc1ccccc1-c1cc2nc(C)c(CCC(=O)NCCc3cccc(C)c3)c(C)n2n1	-29	·	·	·	·
CCN(C(=O)c1cc2cc3ccc(C)cc3nc2o1)c1ccc(OC)cc1	?	-24%	37*	36*	?
CC12C(=O)N(Cc3ccco3)C(=O)C1C1c3ccccc3C2c2ccccc21 (centres undefined)	-37	·	42	46*	?
CC(O)(c1cccc(F)c1)c1nc(-c2cccc(C#N)c2)cs1 (centres undefined)	-2	·	·	·	·
O=C(Nc1cc(S(=O)(=O)N2CCOCC2)ccc1N1CCOCC1)c1cccs1	3	?	·	·	-21%
COc1cc(OC)cc(C(=O)N2CCC3(CC2)NCCc2[nH]cnc23)c1	-19	-24%	-3	-12	9%
